Measurements: PubChem BioAssay
Active and inactive are the calls of the source.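 The calls were made as follows: active = growth inhibition above 50% at the single 2 µM test dose, taken to imply half-maximal potency below 2 µM; inactive = the rest.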

Assay: antimalarial activity against Dd2 strain (AID 2302);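 also: 0% = DMSO untreated growth and 100% = chloroquine plus artemisinin killed control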
Conditions: P. falciparum Dd2 in RBCs, LDH growth readout, 72 h; at 2 µM; stronger effect = higher value
With `CCOc1cc(C)ccc1C1CCN(CCCCNC(=O)c2nc(-c3ccc(C(F)(F)F)cc3)[nH]c2C)CC1` the growth inhibition was 98% (active).
In the case of `Cc1sc2nc(CN3CCCC3)nc(-n3c(NCCO)nc4ccccc43)c2c1C`, the growth inhibition is reported as 11% (inactive).
In the case of `Fc1cccc(CNc2ncc(-c3ccsc3)c(-c3nccs3)n2)c1`, the growth inhibition is reported as 85% (active).
For `O=C(/C=C/c1ccc(Cl)c(Cl)c1)NCCCCCCN1CCCN(C(=O)Nc2ccc(F)c(Cl)c2)CC1`, the growth inhibition was 1% (inactive).
In the case of `Cc1ccc(C(=O)N2CCN(Cc3nccs3)CC2)cc1`, the growth inhibition is reported as -2% (inactive).
For `O=C(c1ccccc1)N(Cc1ccccc1-c1ccc(CNCCc2ccccc2)cc1)C1CCN(Cc2ccccc2)CC1`, the growth inhibition was 69% (active).
With `CC(=O)N(C)c1cccc(C(=O)Nc2cccc(-c3ccc(-c4nc5ccc(C(F)(F)F)cc5[nH]4)cc3)c2)c1` the growth inhibition was 31% (inactive).
In the case of `Nc1nc(N)c2c(ccc3c2ccn3CCCC2CCCNC2)n1` (stereo not given), the growth inhibition is reported as 55% (active).
For `COc1cc(C(C)C)nc2ccc(NC(=O)c3ccc(C(=O)Nc4ccc5nc(C(C)C)cc(OC)c5c4)cc3)cc12`, the growth inhibition was 72% (active).
In the case of `COc1cccc(C(=O)[C@H]2C[C@@H]2CN(C)CC(O)c2cc(C)c(OC)cc2C)c1` (stereo not given in full), the growth inhibition is reported as 73% (active).
For `Cc1sc(C)c(CNCCCNc2cc(=O)c3ccccc3[nH]2)c1Br`, the growth inhibition was 15% (inactive).
With `CC(C)Cn1cc(C2CCN(CCN3CCC(CNC(=O)c4ccc(NC(=O)c5cc(Cl)cc(Cl)c5)cc4)CC3)CC2)c2ccccc21` the growth inhibition was 96% (active).
In the case of `CC(C)c1sc(-c2ccc(C(C)(C)C)cc2)nc1C(=O)NCCCN1CCCC1=O`, the growth inhibition is reported as 92% (active).
In the case of `COC(=O)C(C)(C)Cc1c(SC(C)(C)C)c2cc(C(C)C)ccc2n1Cc1ccc(Cl)cc1`, the growth inhibition is reported as 96% (active).
In the case of `COc1cc(/C=C/C(=O)NCC(CCNc2cc(=O)c3ccccc3[nH]2)NCc2cc(Br)cc(Br)c2)cc(OC)c1` (stereo not given), the growth inhibition is reported as 28% (inactive).
With `CCC(C)CN1C(=O)C(c2ccccc2)(c2ccccc2)N=C1N` (stereo not given) the growth inhibition was 79% (active).
For `CCOc1ccc(-c2nonc2NC(=O)c2ccccc2Cl)cc1OCC`, the growth inhibition was 100% (active).
In the case of `Cc1noc(C)c1-c1cccc(CNCc2ccc(-c3cccc(-c4nc5ccc(C(F)(F)F)cc5[nH]4)c3)cc2)c1`, the growth inhibition is reported as 97% (active).
In the case of `COc1c(C2CCN(CCCCNC(=O)c3cc(-c4ccc(C#N)cc4)n[nH]3)CC2)ccc2c1CCCC2`, the growth inhibition is reported as 15% (inactive).
For `COc1ccc2nccc(NC(=O)N3CCC(NCCOc4cc(F)cc(F)c4)CC3)c2n1`, the growth inhibition was 38% (inactive).
With `CC(=O)c1cc(N2CCCC2)ccc1N` the growth inhibition was 97% (active).
With `C=C(C)Cn1cc(C2CCN(CCN3CCC(CNC(=O)c4ccc(-c5ccc(C#N)cc5)cc4)CC3)CC2)c2ccccc21` the growth inhibition was 94% (active).
For `O=C(Nc1ccc(-c2ccc(-c3nc4ccc(C(F)(F)F)cc4[nH]3)s2)cc1)c1cnc[nH]1`, the growth inhibition was 61% (active).
With `O=C(/C=C/c1ccc(CNCCN2CCOCC2)cc1)NCCc1ccccc1` the growth inhibition was 3% (inactive).
In the case of `CCCCN1CCCC[C@H]1[C@@H](O)c1ccnc2ccc(OCC)cc12`, the growth inhibition is reported as 88% (active).
